The text below walks through data of PubChem BioAssay (Tox21).

Assay [1] is described as follows: Nuclear factor erythroid 2-related factor 2/antioxidant responsive element (Nrf2/ARE) small molecule agonists: qHTS cell viability counter screen in human keratinocytes (AID 1919968; active means well fitted curve in the direction sought with a large enough effect in the repeat runs; an effect the other way counts as inactive or inconclusive; further: nearly all actives have a fitted effect of over 55% in size; further: potency means the concentration at half of the fitted maximal effect). The method in brief:
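Seed 1,500 KeratinoSens cells per well, then incubate 5 h at 37 C/5% CO2. Add compounds in DMSO and incubate 23 h. Add CellTiter-Fluor, wait 1 h and read fluorescence.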
For orientation: In qHTS, concentration-response curves come from the screen itself.

The nature of assay [2]: p53 small molecule agonists, cell-based qHTS assay with human liver microsomes (AID 1963577). A digest of the protocol: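 p53RE-bla reporter cells were pre-incubated 5 h at 37 C, then treated with compounds plus human liver microsomes (0.5 mg/mL final) and NADPH (0.5 mg/mL final) for 16 h at 37 C. Beta-lactamase activity was read by LiveBLAzer fluorescence after 2 h at room temperature.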

Assay [3] can be described thus: p53 small molecule agonists, cell-based qHTS assay with rat liver microsomes (AID 1963578). A digest of the protocol: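 p53RE-bla cells were exposed to compounds together with rat liver microsomes (0.5 mg/mL final) and NADPH (0.5 mg/mL final) for 16 h at 37 C, then read by LiveBLAzer beta-lactamase fluorescence after 2 h at room temperature.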
Assay [4] in a line: p53 small molecule agonists, cell-based qHTS assay with human liver microsomes: qHTS cell viability counter screen (AID 1963579). Further: nearly all actives have a fitted effect of over 45% in size. Further: potency means the concentration at half of the fitted maximal effect. A digest of the protocol: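 p53RE-bla cells (4,000/well) were pre-incubated 5 h at 37 C, then given compounds in DMSO plus human liver microsomes (0.5 mg/mL final) and NADPH (0.5 mg/mL final) for 16 h at 37 C. Viability was read by CellTiter-Glo luminescence.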

The nature of assay [5]: p53 small molecule agonists, cell-based qHTS assay with rat liver microsomes: qHTS cell viability counter screen (AID 1963580). Further: nearly all actives have a fitted effect of over 45% in size. Further: potency means the concentration at half of the fitted maximal effect. A digest of the protocol: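 HCT-116 p53RE-bla, 4,000 cells/well, 5 h pre-incubation; cpd + rat liver microsomes 0.5 mg/mL + NADPH 0.5 mg/mL (final); 16 h, 37 C; CellTiter-Glo, 30 min RT; luminescence.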
A short description of assay [6]: p53 small molecule agonists, cell-based qHTS assay: qHTS cell viability counter screen (AID 1963581). Further: nearly all actives have a fitted effect of over 45% in size. Further: potency means the concentration at half of the fitted maximal effect. The method in brief:
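Cells: HCT-116 with p53 response element-driven beta-lactamase. Treatment: 16 h, 37 C, compounds in DMSO. Read: CellTiter-Glo luminescence after 30 min RT.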

Assay [7] deals with 5-hydroxytryptamine receptor 2A (Homo sapiens) (UniProt P28223). Put plainly: 5-hydroxytryptamine receptor 2A (HTR2A) small molecule antagonists, cell-based qHTS assay (AID 1963586). Further: nearly all actives have a fitted effect of over 45% in size. The method in brief:
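Antagonist-mode intracellular calcium assay: DOI (4 nM) added after 5 min compound pre-incubation at room temperature to dye-loaded HTR2A-CHO cells. Fluorescence followed for 3 min, sampled every second.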

Assay [8] deals with Muscarinic acetylcholine receptor M1 (Homo sapiens) (UniProt P11229). Put plainly: Cholinergic receptor muscarinic 1 (CHRM1) small molecule antagonists, cell-based qHTS assay (AID 1963588). Further: nearly all actives have a fitted effect of over 40% in size. Further: potency means the concentration at half of the fitted maximal effect. A digest of the protocol: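 CHRM1-CHO calcium-flux assay, antagonist mode. Cells were seeded 18 h, dye-loaded 1 h at 37 C and given compound for 5 min at RT, then acetylcholine was added at 50nM. FDSS fluorescence was read 3 min; 15 concentrations, three runs.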

Assay [9] can be described thus: cAMP Responsive Elements (CRE) small molecule agonists, cell-based qHTS assay (AID 1963590). The method in brief:
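Agonist mode qHTS in CRE-bla HEK 293T cells: compounds dosed from DMSO for 3 h at 37 C/5% CO2, followed by LiveBLAzer B/G FRET substrate for 2 h at room temperature.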

Assay [10] is described as follows: cAMP Responsive Elements (CRE) small molecule antagonists, cell-based qHTS assay (AID 1963591; active means well fitted inhibition curve with a large enough effect in the signal ratio in the repeat runs, not every such curve was filed as active; the % refers to the signal ratio). The method in brief:
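Antagonist mode: test compounds are co-incubated with the adenylyl cyclase activator NKH477 (0.25 uM final) on CRE-bla HEK293T cells for 3 h at 37 °C, followed by LiveBLAzer substrate loading.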

Assay [11] concerns the target Beta-2 adrenergic receptor (Homo sapiens) (UniProt P07550). Put plainly: Adrenergic beta2 receptor (ADRB2) small molecule antagonists, cell-based qHTS assay (AID 1963592). Further: series mostly up to about 92 µM; nearly all actives have a fitted effect of over 50% in size. A digest of the protocol: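 Cells (CHO, stable ADRB2 overexpression) incubated 18-20hr at 37C; compounds added from DMSO; agonist mix (1nM isoproterenol, 100uM IBMX, 25uM Ro-20-1724) added; 0.5hr RT; d2-cAMP and anti-cAMP-cryptate added; 1hr RT; 665/615 nm read.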

The target is the same in assay [12]. The assay can be described thus: Adrenergic beta2 receptor (ADRB2) small molecule agonists, cell-based qHTS assay (AID 1963593).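 Further: CHO cells stably overexpressing human ADRB2.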 A digest of the protocol: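 CHO cells stably over-expressing ADRB2 were plated overnight at 37C, then dosed with compounds plus a stimulation mix containing 100uM IBMX and 25uM Ro-20-1724 for 0.5hr at room temperature. cAMP was measured by HTRF competition, 1hr.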

The target in assay [13] is D(2) dopamine receptor (Homo sapiens) (UniProt P14416). The assay can be described thus: Dopamine D2 receptor (DRD2) small molecule agonists, cell-based qHTS assay (AID 1963594). Further: nearly all actives have a fitted effect of over 35% in size. The method in brief: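 cAMP accumulation in DRD2-HEK293 cells measured by HTRF after 1 h detection; compounds added 10 min before NKH477 (200nM […]) forskolin-analogue stimulation, 30 min at room temperature, with Ro20-1724 present at 0.1 mM final.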

Assay [14] shares this target. The assay can be described thus: Dopamine D2 receptor (DRD2) small molecule antagonists, cell-based qHTS assay (AID 1963595; active means well fitted inhibition curve with a large enough effect in the signal ratio in the repeat runs, with a control signal flat; the % refers to the signal ratio). A digest of the protocol:
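HEK293 cells stably expressing DRD2, preincubated with 0.1 mM Ro20-1724 and compounds 10 min, were stimulated with 200 nM NKH477 plus 12 nM quinpirole for 30 min at room temperature; cAMP measured by HTRF (665/620 nm).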

For assay [15], the target named is Gonadotropin-releasing hormone receptor (Homo sapiens) (UniProt P30968). The assay can be described thus: Human gonadotropin-releasing hormone receptor (GnRHR) small molecule agonists, calcium flux assay in GnRHR-HEK293 cells (AID 1920063). Further: nearly all actives have a fitted effect of over 35% in size. The method in brief:
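Cells: HEK293 stably expressing human GnRHR. Steps: overnight (18 h) culture, 1 h calcium dye loading at 37 C, compound addition, kinetic fluorescence read at 480/540 nm. Each compound tested at 15 concentrations in triplicate.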
In general terms: Calcium assays in cells follow changes in intracellular calcium, usually with a dye or a luminescent sensor.

Assay [16] deals with KiSS-1 receptor (Homo sapiens) (UniProt Q969F8). Put plainly: Human kisspeptin (KISS1R) small molecule agonists, calcium flux assay in KISS1R-HEK293 cells (AID 1920064; active means well fitted curve in the direction sought with a large enough effect in the repeat runs; an effect the other way counts as inactive or inconclusive). A digest of the protocol: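 Cells plated and incubated 18 h; dye added, 1 h at 37 C; compounds in DMSO pinned in; signal read at 480/540 nm every second for 3 min. Each compound tested at 15 concentrations in triplicate.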

A short description of assay [17]: G protein-coupled receptor (GPCR) small molecule agonists, calcium flux assay: HEK293 wild type cell line counter screen (AID 1920065). The method in brief: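 Counter-screen of the Tox21 10K library for non-specific calcium release: dye-loaded cells received compounds in DMSO and were monitored by kinetic fluorescence (480/540 nm, 3 min). Fifteen concentrations, run in triplicate.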

In assay [18] the target is 5-hydroxytryptamine receptor 2A (Homo sapiens) (UniProt P28223). The assay can be described thus: 5-hydroxytryptamine receptor 2A (HTR2A) small molecule agonists, cell-based qHTS assay (AID 1963587). Further: nearly all actives have a fitted effect of over 30% in size. A digest of the protocol: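 Kinetic calcium-flux fluorescence (2 min, 1 sec intervals) after compound addition in agonist mode. HTR2A-CHO cells were cultured 18 h, then dye-loaded 1 h at 37 C.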

Assay [19] can be described thus: p53 small molecule agonists, cell-based qHTS assay (AID 1963582; active means well fitted activation curve with a large enough effect in the signal ratio in the repeat runs, not every such curve was filed as active; the % refers to the signal ratio). The method in brief: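 Quantitative HTS in p53RE-bla cells: after a 5 h settling period, compounds delivered in DMSO were left on cells for 16 h at 37 C, and reporter induction was measured as fluorescence following 2 h substrate loading.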
In assay [20] the target is Muscarinic acetylcholine receptor M1 (Homo sapiens) (UniProt P11229). Put plainly: Cholinergic receptor muscarinic 1 (CHRM1) small molecule agonists, cell-based qHTS assay (AID 1963589). Further: nearly all actives have a fitted effect of over 35% in size. Further: potency means the concentration at half of the fitted maximal effect. A digest of the protocol:
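Agonist-mode qHTS in CHO cells stably carrying human muscarinic M1. Intracellular calcium is tracked by fluorescence every second after compound transfer; each compound runs at 15 concentrations in three independent runs.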

Molecules are shown by their SMILES. Where “and” joins values, the source holds several entries; their conditions need not be identical. Equal entries are not always repeated. Inconclusive results are not listed. Some compounds were tested as several samples or in several runs, with calls that do not always agree. Calls of active or inactive are those of the source. Unless noted, the call rests on the fitted dose curve.

Sequence of KiSS-1 receptor (Homo sapiens) (Q969F8 whole entry, looked up): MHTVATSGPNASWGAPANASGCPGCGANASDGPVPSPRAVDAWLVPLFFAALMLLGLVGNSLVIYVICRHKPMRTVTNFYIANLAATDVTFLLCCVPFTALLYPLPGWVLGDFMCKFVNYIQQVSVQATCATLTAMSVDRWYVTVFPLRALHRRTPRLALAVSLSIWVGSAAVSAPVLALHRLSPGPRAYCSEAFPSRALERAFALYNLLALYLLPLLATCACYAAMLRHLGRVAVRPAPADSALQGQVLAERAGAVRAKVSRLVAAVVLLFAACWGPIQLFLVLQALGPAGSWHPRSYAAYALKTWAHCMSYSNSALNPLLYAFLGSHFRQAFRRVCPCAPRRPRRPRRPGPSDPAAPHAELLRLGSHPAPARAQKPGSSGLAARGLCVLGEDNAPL
Sequence of Muscarinic acetylcholine receptor M1 (Homo sapiens) (P11229 whole entry, looked up): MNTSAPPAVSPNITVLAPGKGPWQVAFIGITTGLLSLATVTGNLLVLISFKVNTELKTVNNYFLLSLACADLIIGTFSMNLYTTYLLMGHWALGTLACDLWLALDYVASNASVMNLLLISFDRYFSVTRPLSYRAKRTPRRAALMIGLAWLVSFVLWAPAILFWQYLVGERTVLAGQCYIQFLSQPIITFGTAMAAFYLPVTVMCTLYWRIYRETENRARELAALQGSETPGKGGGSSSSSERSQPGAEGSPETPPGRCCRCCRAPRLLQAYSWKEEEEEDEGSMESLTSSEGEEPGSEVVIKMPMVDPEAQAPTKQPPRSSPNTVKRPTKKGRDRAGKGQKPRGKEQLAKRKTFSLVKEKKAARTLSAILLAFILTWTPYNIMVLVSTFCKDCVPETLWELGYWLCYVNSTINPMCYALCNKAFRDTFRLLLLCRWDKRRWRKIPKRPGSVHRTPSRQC
Sequence of D(2) dopamine receptor (Homo sapiens) (P14416 whole entry, looked up): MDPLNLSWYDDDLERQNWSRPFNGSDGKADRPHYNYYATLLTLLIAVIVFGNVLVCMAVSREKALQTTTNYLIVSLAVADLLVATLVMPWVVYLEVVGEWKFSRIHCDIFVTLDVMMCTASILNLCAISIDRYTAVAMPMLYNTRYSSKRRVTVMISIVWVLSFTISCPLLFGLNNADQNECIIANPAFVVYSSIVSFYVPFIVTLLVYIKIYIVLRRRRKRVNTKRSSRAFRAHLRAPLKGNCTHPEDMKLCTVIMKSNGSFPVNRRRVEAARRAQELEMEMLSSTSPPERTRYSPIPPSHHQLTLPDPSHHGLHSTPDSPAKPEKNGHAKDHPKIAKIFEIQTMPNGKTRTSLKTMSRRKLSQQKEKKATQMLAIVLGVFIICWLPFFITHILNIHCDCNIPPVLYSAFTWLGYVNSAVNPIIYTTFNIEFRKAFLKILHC
Sequence of Beta-2 adrenergic receptor (Homo sapiens) (P07550 whole entry, looked up): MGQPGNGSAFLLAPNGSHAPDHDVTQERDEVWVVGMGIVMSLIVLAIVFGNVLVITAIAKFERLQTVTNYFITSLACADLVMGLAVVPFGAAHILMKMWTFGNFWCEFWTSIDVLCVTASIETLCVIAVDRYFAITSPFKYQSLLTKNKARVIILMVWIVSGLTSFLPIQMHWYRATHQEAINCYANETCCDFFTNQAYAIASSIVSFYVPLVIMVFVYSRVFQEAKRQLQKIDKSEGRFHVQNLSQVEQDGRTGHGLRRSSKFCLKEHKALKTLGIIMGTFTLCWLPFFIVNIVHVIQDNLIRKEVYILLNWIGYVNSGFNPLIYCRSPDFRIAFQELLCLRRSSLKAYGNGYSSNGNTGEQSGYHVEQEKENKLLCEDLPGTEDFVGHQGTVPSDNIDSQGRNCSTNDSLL
Sequence of 5-hydroxytryptamine receptor 2A (Homo sapiens) (P28223 whole entry, looked up): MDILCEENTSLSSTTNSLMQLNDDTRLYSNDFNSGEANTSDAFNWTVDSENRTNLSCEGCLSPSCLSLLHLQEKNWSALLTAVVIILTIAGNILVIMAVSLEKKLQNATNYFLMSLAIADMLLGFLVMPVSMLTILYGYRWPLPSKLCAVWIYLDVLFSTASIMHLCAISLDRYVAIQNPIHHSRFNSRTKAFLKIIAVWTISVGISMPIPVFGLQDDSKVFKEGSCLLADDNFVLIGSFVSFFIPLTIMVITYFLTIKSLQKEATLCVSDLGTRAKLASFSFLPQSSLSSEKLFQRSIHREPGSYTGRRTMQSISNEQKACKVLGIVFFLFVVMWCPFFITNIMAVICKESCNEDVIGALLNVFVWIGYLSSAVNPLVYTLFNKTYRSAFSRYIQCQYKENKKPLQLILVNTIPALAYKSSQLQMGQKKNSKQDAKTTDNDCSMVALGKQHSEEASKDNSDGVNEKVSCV
Sequence of Gonadotropin-releasing hormone receptor (Homo sapiens) (P30968 whole entry, looked up): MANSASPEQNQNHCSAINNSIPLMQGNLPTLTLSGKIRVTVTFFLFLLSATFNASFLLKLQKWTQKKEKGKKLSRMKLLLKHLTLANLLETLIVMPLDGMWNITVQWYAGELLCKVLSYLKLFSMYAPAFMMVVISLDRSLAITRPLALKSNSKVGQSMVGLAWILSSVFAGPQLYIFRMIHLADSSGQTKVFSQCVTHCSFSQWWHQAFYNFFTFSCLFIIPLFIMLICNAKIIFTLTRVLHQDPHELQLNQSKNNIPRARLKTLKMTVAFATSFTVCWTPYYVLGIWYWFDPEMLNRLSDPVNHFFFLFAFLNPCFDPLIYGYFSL

For the molecule `CCCCCCCCCCCCCCCCn1cc[n+](C)c1`, the Potency entry is “inactive and 27.6 µM (active) and 13.7 µM (active)” in assay [1]; 37.1 µM (active) and inactive and 46.2 µM (active) in [4]; “inactive and 36.7 µM (active) and 32.5 µM (active)” in assay [5]; 25.8 µM (active) in [6]; “inactive and 950 nM (active) and 2.66 µM (active)” in [8]. Also, the Potency entry in assay [2], in [3], in assay [7], in assay [9], in assay [10] and in [11] was “inactive” in each case. For the same molecule, the Potency result in assay [12], in assay [13] and in assay [14] was “inactive” in each case.

For `Cc1cnc(C2=NC(C)(C(C)C)C(=O)N2)c(C(=O)O)c1` (stereo unspecified), the Potency result in assay [1], in assay [15], in assay [16], in assay [17], in assay [2] and in [3] was “inactive” in each case. Besides, the Potency result in assay [4], in assay [5], in assay [6], in assay [18], in [8] and in [9] was “inactive” throughout. Moreover, the Potency result in assay [10], in [11], in [12], in assay [13] and in assay [14] was “inactive” throughout.

`CCOC(=S)S`: in [1], the Potency was 27.3 µM (active) and 18.3 µM (active). Also, the Potency entry in assay [15], in assay [16], in assay [17], in assay [2], in [3] and in assay [4] was “inactive” in each case. The Potency result in assay [5], in assay [6], in [19], in assay [18], in assay [8] and in assay [20] was “inactive” each time. Besides, the Potency entry in [9], in assay [10], in [11], in [13] and in assay [14] was “inactive” each time.

For the molecule `OCCCCO`, the Potency entry in assay [1], in assay [15], in [16], in assay [17], in assay [2] and in assay [3] was “inactive” throughout. The Potency result in assay [4], in assay [5], in [6], in [19], in assay [7] and in assay [8] was “inactive” each time. The Potency result in [20], in [9], in assay [10], in assay [11], in assay [12] and in assay [13] was “inactive” in each case. Besides, in assay [14], the Potency entry was “inactive”.

Turning to `BrCC(Br)c1ccccc1` (stereo unspecified), the Potency result in [1], in assay [15], in [16], in assay [17], in [2] and in assay [3] was “inactive” throughout. The Potency entry in assay [4], in assay [5], in assay [6], in assay [19], in assay [7] and in assay [18] was “inactive” in each case. In addition, the Potency entry in assay [8], in [20], in [9], in assay [10], in [11] and in assay [13] was “inactive” in each case. The Potency entry in assay [14] was “inactive”.

For `Nc1ccc(Br)cc1`, the Potency entry in [1], in assay [17], in assay [2], in [4], in assay [5] and in [6] was “inactive” throughout. Also, the Potency entry in assay [7], in [8], in assay [20], in [9], in assay [10] and in assay [11] was “inactive” each time. Moreover, the Potency result in assay [12], in [13] and in assay [14] was “inactive” in each case.

Regarding `Nc1nc(N)nc(NC2CC2)n1`, the Potency result in assay [1], in assay [15], in assay [16], in assay [17], in assay [2] and in assay [3] was “inactive” in each case. The Potency result in assay [4], in assay [5], in assay [6], in [19], in assay [9] and in [10] was “inactive” each time. Moreover, the Potency entry in assay [11], in [12] and in assay [14] was “inactive” each time.

On to `C[N+](C)(C)C`, for which the Potency entry in assay [1], in assay [15], in assay [16], in [17], in [2] and in [3] was “inactive” in each case. The Potency result in assay [4], in [5], in assay [6], in assay [19], in [7] and in assay [18] was “inactive” throughout. Also, the Potency entry in assay [8], in assay [10], in [11], in assay [12], in assay [13] and in assay [14] was “inactive” each time. In addition, in assay [20], the Potency is 22.1 µM (active).
